PubChem BioAssay AID488839 (Broad Institute, 2010)
Out of some 330,000 compounds screened, about 35 (0.01%) were called active.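 The calls were made as follows: active = highest replicate inhibition of at least 50% and at least 75% of replicates reaching 50%; inconclusive = only one of the two criteria met; inactive = both criteria failed.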 Only a sample is shown.

These compounds were tested against Cyclin-dependent kinase 5 (Homo sapiens) + Cyclin-dependent kinase 5 activator 1 (Homo sapiens) (UniProt Q00535+Q15078) (assay: CDK5/p35 phosphotransfer blockade – biochemical, single concentration, primary screen (AID 488839;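 also: plate controls were DMSO neutral control for no effect and GW8510 at 10 µM for full effect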)). Conditions: Recombinant CDK5/p35, ADP-Glo luminescence, 60 min; at 10 µM; stronger effect = higher value.
Sequence of Cyclin-dependent kinase 5 (Homo sapiens) + Cyclin-dependent kinase 5 activator 1 (Homo sapiens) (Q00535 whole entry, looked up): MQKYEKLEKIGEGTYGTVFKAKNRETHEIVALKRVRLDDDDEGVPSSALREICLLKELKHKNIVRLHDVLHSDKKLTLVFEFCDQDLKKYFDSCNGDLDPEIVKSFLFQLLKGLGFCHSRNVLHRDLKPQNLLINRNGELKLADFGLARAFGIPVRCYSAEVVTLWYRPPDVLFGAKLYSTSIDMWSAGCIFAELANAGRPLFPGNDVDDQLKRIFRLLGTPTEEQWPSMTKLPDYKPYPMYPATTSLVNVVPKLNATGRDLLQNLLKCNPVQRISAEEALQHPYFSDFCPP
Sequence of Cyclin-dependent kinase 5 (Homo sapiens) + Cyclin-dependent kinase 5 activator 1 (Homo sapiens) (Q15078 whole entry, looked up): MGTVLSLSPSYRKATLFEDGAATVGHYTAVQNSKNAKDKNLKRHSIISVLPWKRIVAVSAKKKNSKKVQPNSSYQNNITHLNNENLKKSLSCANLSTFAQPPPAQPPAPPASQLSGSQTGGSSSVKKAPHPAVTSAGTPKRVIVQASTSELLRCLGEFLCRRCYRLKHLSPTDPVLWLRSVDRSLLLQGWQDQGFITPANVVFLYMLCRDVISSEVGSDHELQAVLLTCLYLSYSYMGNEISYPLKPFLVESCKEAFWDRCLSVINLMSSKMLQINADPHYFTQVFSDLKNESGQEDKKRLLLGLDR

inhibition, inactive:
Cc1nnc(SC(C(=O)c2ccccc2)c2ccccc2)[nH]c1=O (stereo not given) 0.641%
COc1cccc(CN2C(=O)CCC2(C)C(=O)NC2CCCCCC2)c1 (stereo not given) 1.09%
COc1cccc2c1OCC(C(=O)NCc1ccc(Cl)cc1Cl)=C2 -2.22%
COc1ccc(CCNC(=O)CCC(=O)NC2CCCCC2)cc1OC 1.39%
CC(=O)Nc1ccc(NC(=O)C(C)OC(=O)C2CC(=O)N(CCc3ccccc3)C2)cc1 (stereo not given) -2.5%
CC1(C)CC(=O)C(C2=NC(C)(C)Cc3ccccc32)=C(O)C1 0.357%
COc1ccc(-n2nc3c(c2NC(=O)c2ccc(N4C(=O)CCC4=O)cc2)CSC3)cc1 2.36%
Brc1ccc(-c2n(-c3ccccn3)c3ccccc3[n+]2-c2ccccn2)cc1 3.32%
C=CCNC(=S)NNc1ncnc2sc3c(c12)CC(C)(C)OC3 -1.36%
Cc1ccc(S(=O)(=O)N2C3C=CC(C3)C2C(=O)O)cc1 (stereo not given) -7.35%
O=C(Cn1cnc2c(OCc3ccccc3)ncnc21)NCCCn1ccnc1 1.18%
CC(C)c1ccc(Nc2nnc(SCC(=O)c3nnc(-c4ccccc4)o3)s2)cc1 1.49%
Cc1cc(C(C)(C)C)cc(S(=O)(=O)Nc2ccc(C(=O)O)cc2)c1C 0.418%
Cc1ccc(SCC2=NNC(=O)C2)cc1 0.0205%
CC(C)C(NC(=O)c1c(F)cccc1F)C(=O)NCc1ccncc1 (stereo not given) -1.58%
Cc1ccc(N(C(=O)c2ccc(S(=O)(=O)N(C)C)cc2)C2C=CS(=O)(=O)C2)cc1 (stereo not given) 1.14%
COc1ccc(Cl)cc1NC(=O)CN(C)Cc1ccc(OC)c(OC)c1 -3.62%
CCOC(=O)N1CCC(NC(=O)Cn2cc3c(n2)CCCCC3)CC1 3.25%
CCCc1nc2oc3c(=O)[nH]cnc3c2c2c1COC(C)(C)C2 -0.359%
CCOC(=O)c1c(NC(C)=O)sc2c(O)c(Br)ccc12 -0.579%
Cc1ccc(C)c(NC(=O)COC(=O)CSc2ccccc2)c1 -0.511%
CCc1cc2c(=O)c(-c3nc4ccccc4n3C)c(CCCC(=O)O)oc2cc1OC(=O)C(C)(C)C -1.94%
O=C(CN1CCOCC1)Nc1c2c(nc3c1CCC3)CCC2 -2.33%
O=C(COC(=O)CNC(=O)C1CCCCC1)NCc1ccccc1 1.54%
CCCCc1nc(SCC(=O)Nc2nnc(C(C)C)s2)n[nH]1 -0.0356%
